Rows were chosen to be rich in hits. Some 8.8% of all compounds tested hit in one or more screens of this group.
HT1080NT lethal = kills 2HG-producing HT-1080-NT fibrosarcoma cells | HT-1080-NT fibrosarcoma viability, CellTiter-Glo ATP luminescence, 48 h | Potency, µM (series often up to 46.1 µM), usual class: cytotoxic | 360,000 compounds, 1.6% hits | AID 686970;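 also: NT is the 2HG producing partner of a matched IDH1 knockdown line; nearly all actives have a fitted effect of over 55% in size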
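750 cells/well, RPMI + 5% FBS; 2 h settle, compound pin-transfer, 48 h at 37 degrees C. CellTiter-Glo 10 min RT, luminescence. Normalized to DMSO and media-only wells.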
KB-V1 MDR tox = KB-V1 MDR subline cytotoxicity; KB-V1 MDR cells viability, CellTiter-Glo, 72 h; Potency, µM (doses to about 46.1 µM), usual class: cytotoxic; 400,000 compounds, 3.4% hits; AID 1347076; also: nearly all actives have a fitted effect of over 60% in size
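Luminescent ATP read-out (CellTiter-Glo, 10 min) measures survival of drug-selected KB-V1 MDR cells after 72 h, 37 degrees C compound exposure. Medium: phenol-red-free DMEM, 10% FBS. Values from fitted concentration-response curves.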
KB-3-1 tox = KB-3-1 parental cell cytotoxicity; KB-3-1 viability, CellTiter-Glo ATP luminescence, 72 h; Potency, µM (highest dose often 46.1 µM), hits mostly cytotoxic; 400,000 compounds, 1.4% hits; also: nearly all actives have a fitted effect of over 60% in size
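Screening of KB-3-1 cells (DMEM, 10% FBS, phenol-red free) ran from lowest to highest compound concentration; after 72 h at 37 °C viability was read luminescently and curves fitted.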
IL-1B inflam inh = blocks inflammasome-driven IL-1 beta release; THP-1 LPS/ATP IL-1B secretion, AlphaLISA, 16 h; hits give low values; activity change, % at 57.5 µM; 360,000 compounds, 4.7% hits; AID 743279; in the data active = activity change below about -50%; inconclusive = mostly about -30% to -49%
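Secreted IL-1B measured by AlphaLISA bead assay after 16 h compound exposure of THP-1 cells; compounds (final up to 57.5 uM) added 1 h before LPS (250 ng/mL) and ATP (1.25 mM) stimulation; lower signal means less secretion.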
HT1080 IDH1KD tx = toxicity to HT-1080 IDH1 knockdown cells (counter line); HT-1080 IDH1 knockdown viability, ATP luminescence, 48 h; Potency, µM (doses to about 46.1 µM), most hits filed as cytotoxic; 360,000 compounds, 2% hits; AID 686971
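HT-1080-IDH1KD cells (IDH1 knocked down), 750/well in RPMI with 5% FBS, treated with compound 48 h at 37 degrees C. Viability by CellTiter-Glo luminescence, normalised to DMSO and no-cell wells; concentration-response curves classed.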
Numbers stand for hits; ! = not active in a repeat. Unless noted, calls follow the shape of the dose curve; as a rule, active = well fitted curve in the direction sought with a large enough effect; inconclusive = small, poorly fitted or top-dose-only effect, or another doubt; inactive = no such curve, though single readings can be large; an effect the other way counts as inactive or inconclusive.

CCOC(=O)CC1(CCc2ccccc2)Oc2ccccc2N1S(=O)(=O)c1ccc(C)cc1 (stereo not drawn) was read as HT1080NT lethal inactive, KB-V1 MDR tox inconclusive, KB-3-1 tox 18µM, IL-1B inflam inh inactive and HT1080 IDH1KD tx inactive.
`CCn1c(SCC(=O)N2CCN(c3ccc(F)cc3)CC2)nc2ccccc2c1=O` gave HT1080NT lethal inactive, KB-V1 MDR tox inconclusive, KB-3-1 tox inactive, IL-1B inflam inh inactive and HT1080 IDH1KD tx inactive.
Screening Cc1ccc(C(=O)O)cc1N1C(=O)c2cccc3c([N+](=O)[O-])ccc(c23)C1=O returned HT1080NT lethal 16.4µM, KB-V1 MDR tox inactive, KB-3-1 tox inconclusive, IL-1B inflam inh inactive and HT1080 IDH1KD tx inconclusive.
`CC(=O)O[C@H]1C(=O)[C@@]2(C)C([C@H](OC(=O)c3ccccc3)[C@]3(O)C[C@H](OC(=O)[C@H](O)[C@@H](NC(=O)c4ccccc4)c4ccccc4)C(C)=C1C3(C)C)[C@]1(OC(C)=O)CO[C@@H]1C[C@H]2O` (stereo partly drawn) gave HT1080NT lethal inconclusive, KB-V1 MDR tox inconclusive, KB-3-1 tox 0.058µM, IL-1B inflam inh inactive and HT1080 IDH1KD tx 0.18µM.
Screening c1ccc(N/N=C(\Cc2nc3ccccc3[nH]2)c2ccccc2)cc1 returned HT1080NT lethal inactive, KB-V1 MDR tox inactive, KB-3-1 tox inactive, IL-1B inflam inh -67.6 and HT1080 IDH1KD tx inactive.
`O=C(Nc1cccc(-c2nnco2)c1)c1cccs1` gave HT1080NT lethal inactive, KB-V1 MDR tox inactive, KB-3-1 tox inactive, IL-1B inflam inh inactive and HT1080 IDH1KD tx inactive.
Screening CCn1ncc(Br)c1C(=O)Nc1cccc(F)c1 returned HT1080NT lethal inactive, KB-V1 MDR tox inactive, KB-3-1 tox inactive, IL-1B inflam inh inactive and HT1080 IDH1KD tx inactive.
For CC(C)CCOc1ccc(C2=NNC(=O)CC2)cc1 the results were HT1080NT lethal inactive, KB-V1 MDR tox 1.8µM, KB-3-1 tox inconclusive, IL-1B inflam inh inactive and HT1080 IDH1KD tx inactive.
Screening CC(C)(C)SCCNC(=O)CN(c1ccc(F)cc1)S(=O)(=O)c1ccccc1 returned HT1080NT lethal inactive, KB-V1 MDR tox inactive, KB-3-1 tox inactive, IL-1B inflam inh inactive and HT1080 IDH1KD tx inactive.
`COc1ccc(OC)c(NC(=O)C2CCC(CNc3c(N4CCOCC4)c(=O)c3=O)CC2)c1` (stereo not drawn) gave HT1080NT lethal inactive, KB-V1 MDR tox inactive, KB-3-1 tox inactive, IL-1B inflam inh inactive and HT1080 IDH1KD tx inactive.
For Cn1c(SCc2ccc(C#N)cc2Cl)nc2ccccc21 the results were HT1080NT lethal inactive, KB-V1 MDR tox inactive, KB-3-1 tox inactive, IL-1B inflam inh -71 and HT1080 IDH1KD tx inactive.
For COC(=O)CCNC(=O)c1ccc2nc(Cc3ccc(OC)c(OC)c3)oc2c1 the results were HT1080NT lethal inactive, KB-V1 MDR tox inactive, KB-3-1 tox inactive, IL-1B inflam inh inactive and HT1080 IDH1KD tx inactive.
For O=[N+]([O-])c1ccc(-c2ccc(/C=N/Nc3nc(NCc4ccccc4)nc(N4CCOCC4)n3)o2)cc1 the results were HT1080NT lethal 18µM, KB-V1 MDR tox inactive, KB-3-1 tox inactive, IL-1B inflam inh -91 and HT1080 IDH1KD tx 16µM.
For CC(=O)Nc1ccc(-c2csc(Nc3ccc(S(N)(=O)=O)cc3)n2)cc1 the results were HT1080NT lethal inactive, KB-V1 MDR tox inactive, KB-3-1 tox inactive, IL-1B inflam inh inactive and HT1080 IDH1KD tx inactive.
`Cc1cccc(S(=O)(=O)c2c(N)n(Cc3ccco3)c3nc4ccccc4nc23)c1` gave HT1080NT lethal inactive, KB-V1 MDR tox 18µM, KB-3-1 tox inconclusive, IL-1B inflam inh inactive and HT1080 IDH1KD tx inconclusive.
CCN1CCc2c(sc(NC(=O)c3cc4ccccc4cc3OC)c2C(N)=O)C1 was read as HT1080NT lethal 6.5µM, KB-V1 MDR tox inactive, KB-3-1 tox inconclusive, IL-1B inflam inh -100 and HT1080 IDH1KD tx 8.2µM.
Screening Cc1cccc(NC(=O)CCCn2cc([N+](=O)[O-])cn2)n1 returned HT1080NT lethal inactive, KB-V1 MDR tox inconclusive, KB-3-1 tox inactive, IL-1B inflam inh inactive and HT1080 IDH1KD tx inactive.
For Cc1cc(NC(=O)c2ccc(OCC3CCCO3)cc2)ccc1Br (stereo not drawn) the results were HT1080NT lethal inactive, KB-V1 MDR tox inconclusive, KB-3-1 tox inactive, IL-1B inflam inh inactive and HT1080 IDH1KD tx inconclusive.
